Some test systems named below: NCI-H23 lung; NCI-H226 lung; NCI-H322M lung; HOP-62 NSCLC; NCI-H460 lung; HOP-92 NSCLC; NCI-H522 lung; A549/ATCC NSCLC; 786-0 renal; COLO 205 colon; DU-145 prostate; K-562 leukemia; MALME-3M melanoma; MDA-MB-231 breast; RXF 393 renal; SF-268 CNS; SF-295 CNS; SF-539 CNS; UACC-257 melanoma; M14 melanoma.
Holding throughout (assay): NCI-60 one-dose screen, 48 h (100 = growth as untreated, 0 = no growth, -100 = all killed)
Common to all, as to details: 10 µM unless noted

Data on seven molecules can be found in PubChem BioAssay (NCI).

About 83,000 compounds went through this panel and 20% of them were active in at least one assay; those are over-represented in the sample as a whole.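 Plates (96-well) were seeded with cells, treated with compound at one concentration, and incubated for 48 hours before percent growth was determined.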 Unmarked numbers belong to inactive results. Calls of active or inactive are those of the source. How the source made its calls: active means growth percent below 10; inactive means the rest.

With `O=C(/C=C/C12c3ccccc3C(c3ccccc31)C1C(=O)NC(=O)C12)c1ccc(Cl)cc1Cl` (stereo not given), the growth is 32.9% in the assay with NCI-H23 lung; 78.7% in the assay with NCI-H226 lung; 41.4% in the assay with NCI-H322M lung; 21% with HOP-62 NSCLC; 8.61% (active) with NCI-H460 lung; 37.6% in the assay with HOP-92 NSCLC. The growth in the assay with NCI-H522 lung is 9.1% (active); in the assay with A549/ATCC NSCLC, 37.4%; in the assay on 786-0 renal, 19.1%; with COLO 205 colon it was -8.3% (active); with DU-145 prostate it was 23%; in the assay on K-562 leukemia, 7.41% (active). The growth in the assay with MALME-3M melanoma was 48.2%; with MDA-MB-231 breast it was 19.3%; in the assay on RXF 393 renal it was -4.59% (active); in the assay on SF-268 CNS, 33.3%; in the assay on SF-295 CNS, 40.8%; in the assay on SF-539 CNS it was 39.4%. Moreover, the results for the growth in the assay with UACC-257 melanoma and in the assay with M14 melanoma were 41% and 24.4%, respectively.
On to `COc1cc2c(cc1-c1c(C)noc1C)ncc1nc(CN3CCOCC3)n([C@H](C)COC(F)F)c12`, for which the growth with NCI-H23 lung is 45.4%; with NCI-H226 lung, 58%; in the assay with NCI-H322M lung, 38.5%; in the assay on HOP-62 NSCLC it was 16.6%; with NCI-H460 lung it was 51.9%; with HOP-92 NSCLC, 5.85% (active). Besides, the growth in the assay on NCI-H522 lung is -0.0255% (active); in the assay on A549/ATCC NSCLC it was 37.6%; in the assay on 786-0 renal, 45.5%; with COLO 205 colon, 14.7%; with DU-145 prostate, 62.2%; in the assay on K-562 leukemia, 28%. Also, the growth is 37.8% in the assay with MALME-3M melanoma; 29.5% in the assay on MDA-MB-231 breast; 35.1% in the assay with RXF 393 renal; 55.2% in the assay with SF-268 CNS; 40.3% with SF-295 CNS; 35.1% with SF-539 CNS. Moreover, the figures for the growth in the assay with UACC-257 melanoma and in the assay on M14 melanoma were 26.3% and 40.1%, respectively.
For `O=C(/C=C/c1ccccc1)c1cccc2ccccc12`, the growth in the assay with NCI-H23 lung is 26.2%; in the assay on NCI-H226 lung, 41.2%; in the assay on NCI-H322M lung, 57.5%; in the assay on HOP-62 NSCLC it was 37.7%; in the assay with NCI-H460 lung, 10.6%; with HOP-92 NSCLC, 47.3%. Further, the growth is 17.2% with NCI-H522 lung; 39% in the assay on A549/ATCC NSCLC; 83.5% with 786-0 renal; 97.7% in the assay on COLO 205 colon; 15.6% in the assay on DU-145 prostate; 10.6% in the assay with K-562 leukemia. Besides, the growth in the assay on MALME-3M melanoma is 68.8%; with MDA-MB-231 breast, 55.1%; with RXF 393 renal, 12.4%; in the assay on SF-268 CNS it was 42.1%; in the assay on SF-295 CNS, 34.8%; with SF-539 CNS it was 51.2%. For the same molecule, the growth with UACC-257 melanoma is 40.2%; in the assay with M14 melanoma, 86.7%.
As for `Cc1ccc(S(=O)(=O)OCC#CCOS(=O)(=O)c2ccc(C)cc2)cc1`, the growth with NCI-H23 lung is 59.3%; with NCI-H226 lung, 84.3%; in the assay on NCI-H322M lung, 93.9%; in the assay on HOP-62 NSCLC, -12.9% (active); in the assay with NCI-H460 lung it was 13.4%; in the assay on HOP-92 NSCLC it was 40.2%. Moreover, the growth was -65.4% (active) in the assay on NCI-H522 lung; 17.1% in the assay with A549/ATCC NSCLC; 74.5% in the assay with 786-0 renal; 52.6% with COLO 205 colon; 52.2% in the assay with DU-145 prostate; 40.2% in the assay on K-562 leukemia. Besides, the growth with MALME-3M melanoma is -65.9% (active); in the assay on MDA-MB-231 breast, 57.9%; in the assay with RXF 393 renal, 58.6%; with SF-268 CNS it was 53.8%; in the assay with SF-295 CNS it was 42.2%; with SF-539 CNS it was 81.9%. The growth is 66.8% in the assay on UACC-257 melanoma and 43.6% with M14 melanoma.
As to `CN1C(=O)N2CN3CCCN(C3)CN3C(=S)NC1C23` (stereo not given), the growth is 103% in the assay with NCI-H23 lung; 99.6% with NCI-H226 lung; 105% in the assay on NCI-H322M lung; 104% in the assay on HOP-62 NSCLC; 105% in the assay on NCI-H460 lung; 98.7% in the assay on HOP-92 NSCLC. The growth is 95% with NCI-H522 lung; 87% in the assay on A549/ATCC NSCLC; 102% with 786-0 renal; 117% in the assay with COLO 205 colon; 103% with DU-145 prostate; 97.1% with K-562 leukemia. Moreover, the growth in the assay with MALME-3M melanoma is 112%; with MDA-MB-231 breast, 104%; in the assay with RXF 393 renal it was 109%; with SF-268 CNS it was 99.8%; with SF-295 CNS, 105%; with SF-539 CNS, 103%. Besides, the growth in the assay on UACC-257 melanoma was 87.6%; in the assay on M14 melanoma, 107%.
`CCCC(O)Cn1ncc(C(=O)OCC)c1NC(=O)NCc1cccc(C(F)(F)F)c1` (stereo not given): the growth was 80.1% in the assay with NCI-H23 lung; 103% in the assay on NCI-H226 lung; 84.3% in the assay on NCI-H322M lung; 88.2% in the assay on HOP-62 NSCLC; 103% in the assay with NCI-H460 lung; 58.8% in the assay with HOP-92 NSCLC. Further, the growth in the assay with NCI-H522 lung is 46.5%; in the assay on A549/ATCC NSCLC it was 95%; in the assay with 786-0 renal, 80.1%; in the assay on COLO 205 colon it was 109%; in the assay on DU-145 prostate, 99.8%; with K-562 leukemia it was 46.9%. In addition, the growth was 92% in the assay with MALME-3M melanoma; 95.1% in the assay on MDA-MB-231 breast; 113% in the assay on RXF 393 renal; 103% in the assay on SF-268 CNS; 93.8% with SF-295 CNS; 94.3% with SF-539 CNS. The growth in the assay on UACC-257 melanoma was 101%; in the assay with M14 melanoma, 58.5%.
With `Nc1ccc(-c2ccncc2)cc1NC(=O)N1CCCC1`, the growth with NCI-H23 lung was 102%; in the assay on NCI-H226 lung, 98.1%; in the assay on NCI-H322M lung, 92%; with HOP-62 NSCLC, 86.5%; with NCI-H460 lung, 100%; in the assay with HOP-92 NSCLC it was 104%. Besides, the growth in the assay with NCI-H522 lung was 57.4%; in the assay with A549/ATCC NSCLC, 87.7%; with 786-0 renal it was 96.8%; in the assay on COLO 205 colon, 105%; with DU-145 prostate it was 105%; in the assay with K-562 leukemia, 102%. The growth was 69.9% in the assay with MALME-3M melanoma; 120% in the assay with MDA-MB-231 breast; 100% in the assay on RXF 393 renal; 93.3% in the assay with SF-268 CNS; 103% with SF-295 CNS; 90.1% in the assay on SF-539 CNS. The growth in the assay on UACC-257 melanoma was 59.7%; in the assay with M14 melanoma it was 94.2%.
